Laboratory results from PubChem BioAssay AID1159580 (chemical genetic matrix, 2015).
Where “and” joins values, the source holds several entries; their conditions need not be identical. Equal entries are not always repeated. Out of some 5,500 compounds screened, about 2,000 (36%) were called active. Another 18% or so got no clear call; they are omitted. Cut-off read from the data, not from the text of the source: active = normalized growth mostly below about 0.91 (no sharp cut-off); inconclusive = no clear call, values can overlap the other calls; inactive = mostly above about 0.92. The list shows a part of the results.

Test: chemical genetic growth profiling, strain panel (AID 1159580);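 note: tested at 20 µM; growth read once vehicle control cultures reached saturation at 30 °C; 1 = growth at the plate median or of vehicle wells; lower values mean less growth of the strain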
Conditions: S. cerevisiae deletion strains, growth OD

Measured: normalized growth

O=C(O)CCC(=O)c1ccc(-c2ccccc2)cc1
0.994 (inactive) and 0.66 (active): locus YHR030C, strain SLT2, stronger effect = lower value
active: locus YDR137W, strain rgp1, stronger effect = lower value 0.793 | locus YGL078C, strain dbp3, stronger effect = lower value 0.842 | locus YHR079C, strain IRE1, stronger effect = lower value 0.739 | locus YJR066W, strain TOR1, stronger effect = lower value 0.706
inactive: locus YAL013W, strain DEP1, stronger effect = lower value 0.985 | locus YAL021C, strain ccr4, stronger effect = lower value 1.01 | locus YAL026C, strain drs2, stronger effect = lower value 0.976 | locus YAL030W, strain snc1, stronger effect = lower value 0.991 | locus YBL061C, strain skt5, stronger effect = lower value 0.989 | locus YBR009C, strain hhf1, stronger effect = lower value 0.998 | locus YBR021W, strain FUR4, stronger effect = lower value 0.964 | locus YBR023C, strain chs3, stronger effect = lower value 0.983 | locus YBR171W, strain sec66, stronger effect = lower value 0.983 | locus YBR229C, strain ROT2, stronger effect = lower value 0.986 | locus YBR231C, strain swc5, stronger effect = lower value 0.981 | locus YBR279W, strain paf1, stronger effect = lower value 0.975 | locus YCL011C, strain gbp2, stronger effect = lower value 1 | locus YCL016C, strain dcc1, stronger effect = lower value 0.999 | locus YCL029C, strain bik1, stronger effect = lower value 0.934 | locus YCL069W, strain vba3, stronger effect = lower value 0.983 | locus YCR088W, strain abp1, stronger effect = lower value 1.01 | locus YDL005C, strain med2, stronger effect = lower value 0.991 | locus YDL035C, strain GPR1, stronger effect = lower value 0.989 | locus YDL040C, strain nat1, stronger effect = lower value 0.986 | locus YDL074C, strain BRE1, stronger effect = lower value 0.957 | locus YDL101C, strain DUN1, stronger effect = lower value 0.959 | locus YDL134C, strain PPH21, stronger effect = lower value 0.972 | locus YDL185W, strain tfp1, stronger effect = lower value 0.962 | locus YDL192W, strain arf1, stronger effect = lower value 0.971 | locus YDR001C, strain nth1, stronger effect = lower value 0.982 | locus YDR069C, strain doa4, stronger effect = lower value 0.986 | locus YDR101C, strain arx1, stronger effect = lower value 0.964 | locus YDR150W, strain NUM1, stronger effect = lower value 0.99 | locus YDR159W, strain sac3, stronger effect = lower value 1.02 | locus YDR162C, strain NBP2, stronger effect = lower value 0.986 | locus YDR195W, strain ref2 0.929 | locus YDR297W, strain sur2, stronger effect = lower value 0.99 | locus YDR318W, strain mcm21, stronger effect = lower value 0.963 | locus YDR334W, strain swr1, stronger effect = lower value 0.977 | locus YDR335W, strain msn5, stronger effect = lower value 0.953 | locus YDR388W, stronger effect = lower value 0.958 | locus YDR392W, strain spt3, stronger effect = lower value 1.02 | locus YDR502C, strain sam2, stronger effect = lower value 0.987 | locus YEL003W, strain gim4, stronger effect = lower value 0.954 | locus YEL037C, strain rad23, stronger effect = lower value 0.97 | locus YEL061C, strain CIN8 (second series), stronger effect = lower value 0.978 | locus YEL061C, strain CIN8, stronger effect = lower value 0.998 | locus YER015W, strain faa2, stronger effect = lower value 0.991 | locus YER016W, strain bim1, stronger effect = lower value 0.995 | locus YER110C, stronger effect = lower value 0.973 | locus YER111C, strain swi4, stronger effect = lower value 0.988 | locus YER155C, strain BEM2 (second series), stronger effect = lower value 0.958 | locus YER155C, strain BEM2, stronger effect = lower value 0.986 | locus YER167W, strain BCK2, stronger effect = lower value 0.987 | locus YFR010W, strain ubp6, stronger effect = lower value 0.986 | locus YGL086W, strain mad1, stronger effect = lower value 0.985 | locus YGL167C, strain pmr1, stronger effect = lower value 0.969 | locus YGL173C, strain kem1, stronger effect = lower value 0.965 | locus YGL227W, strain vid30, stronger effect = lower value 1 | locus YGL240W, strain doc1, stronger effect = lower value 0.929 | locus YGL248W, strain PDE1, stronger effect = lower value 0.98 | locus YGL253W, strain hxk2, stronger effect = lower value 0.972 | locus YGR078C, strain PAC10, stronger effect = lower value 0.96 | locus YGR135W, strain pre9, stronger effect = lower value 0.946 | locus YGR229C, strain SMI1, stronger effect = lower value 0.986 | locus YGR252W, strain gcn5, stronger effect = lower value 0.861 | locus YHR013C, strain ard1, stronger effect = lower value 1 | locus YHR027C, strain rpn1, stronger effect = lower value 1 | locus YHR079C, strain IRE1 (second series), stronger effect = lower value 0.947 | locus YHR094C, strain hxt1, stronger effect = lower value 0.984 | locus YHR129C, strain ARP1, stronger effect = lower value 0.988 | locus YHR142W, strain chs7, stronger effect = lower value 0.94 | locus YHR200W, strain rpn10, stronger effect = lower value 0.975 | locus YIL066C, strain RNR3, stronger effect = lower value 0.973 | locus YIL073C, strain SPO22, stronger effect = lower value 0.948 | locus YIL125W, strain kgd1, stronger effect = lower value 0.967 | locus YIR030C, strain dcg1, stronger effect = lower value 0.974 | locus YJL092W, strain hpr5, stronger effect = lower value 0.998 | locus YJL095W, strain BCK1 (second series), stronger effect = lower value 0.997 | locus YJL115W, strain asf1, stronger effect = lower value 0.981 | locus YJL129C, strain trk1, stronger effect = lower value 0.915 | locus YJL134W, strain LCB3, stronger effect = lower value 0.99 | locus YJL154C, strain vps35, stronger effect = lower value 0.996 | locus YJL164C, strain tpk1, stronger effect = lower value 0.996 | locus YJL166W, strain qcr8, stronger effect = lower value 0.976 | locus YJL168C, strain set2, stronger effect = lower value 0.972 | locus YJL187C, strain SWE1 (second series), stronger effect = lower value 0.948 | locus YJR043C, strain POL32, stronger effect = lower value 0.937 | locus YJR075W, strain HOC1, stronger effect = lower value 0.963
0.971 (inactive) and 0.676 (active): locus YJL095W, strain BCK1, stronger effect = lower value
